The source made the active and inactive calls. No rule for the calls is given here.
assay: inhibitors of hydroxyurea-induced Chk1 phosphorylation, primary screen, imaging, HeLa, phospho-Chk1 nuclear intensity (AID 1187); settings: hydroxyurea-induced phospho-Chk1 immunofluorescence imaging, higher = more signal; also: test concentration not given here

SMILES	z-score
COC(=O)[C@@]1(Cc2ccc(F)cc2)[C@H]2c3cc(C(=O)N(C)C)n(Cc4ccc(C)c(F)c4F)c3C[C@H]2CN1C(=O)c1ccccc1	-0.193 (inactive)
COc1ccc(C#Cc2ccc3c(c2)[C@]2(C(=O)N3)[C@H](c3ccc(OCCO)cc3)N3[C@H](c4ccccc4)[C@H](c4ccccc4)OC(=O)[C@H]3[C@@H]2C(=O)N2CCN(c3ncccn3)CC2)cc1	-0.0676 (inactive)
COC(=O)[C@@]1(Cc2ccccc2)[C@H]2c3cc(C(=O)N(C)C)n(Cc4ccccn4)c3C[C@H]2CN1C(=O)c1ccccc1	0.295 (inactive)
C/C=C/[C@@H](CCn1cc([C@H](O)c2ccccc2)nn1)[Si](C)(C)c1ccc(OC)cc1	-0.159 (inactive)
N#Cc1ccc(NN2C(C(O)c3ccco3)C=CC3C(=O)N(c4ccccc4)C(=O)C32)cc1 (centres undefined)	-0.228 (inactive)
C#CCOC(=O)N[C@H](C=CCCCC)c1ccccc1	0.195 (inactive)
[N-]=[N+]=Nc1ccccc1[C@@H]1OC(c2ccc(OCCCO)cc2)=N[C@]1(CCS(=O)(=O)c1ccccc1)C(=O)NCc1ccccc1	-0.184 (inactive)
COc1cc(C(O)C2C=CC3C(=O)NC(=O)C3N2Nc2ccc(Cl)cc2Cl)cc(OC)c1OC (centres undefined)	0.148 (inactive)
C=CCN1C(=O)[C@@]2(O[C@@H](CCn3cc([C@H](O)c4ccccc4)nn3)[C@H]([Si](C)(C)c3ccc(OC)cc3)[C@H]2C)c2cc(NC(=O)c3ccc(OC)cc3)ccc21	-0.338 (inactive)
